PMC5540273 (PLoS ONE, 2017)
Where “and” joins values, the source holds several entries; their conditions need not be identical. Equal values may be shown once. Read-outs that look alike come from different tables or passages of the source.

Experiments:
[1] = system: MYO3B; conditions: concentration: 1 μM, replicates: in singlicate, n = 1
[2] = system: T1, NDR1; conditions: concentration: 1 μM, replicates: in singlicate, n = 1
T1 construct: gene STK38

[3] = system: NDR2; conditions: concentration: 1 μM, replicates: in singlicate, n = 1
[4] = system: NEK10; conditions: concentration: 1 μM, replicates: in singlicate, n = 1
[5] = system: NEK11; conditions: concentration: 1 μM, replicates: in singlicate; n = 1
[6] = system: NEK1; conditions: concentration: 1 μM, replicates: in singlicate, n = 1
[7] = system: NEK2; conditions: concentration: 1 μM, replicates: in singlicate, n = 1
[8] = system: NEK3; conditions: concentration: 1 μM, replicates: in singlicate, n = 1
[9] = system: NEK4; conditions: concentration: 1 μM, replicates: in singlicate, n = 1
[10] = system: NEK5; conditions: concentration: 1 μM, replicates: in singlicate, n = 1
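Note: KINOMEscan kinase panel screen.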

Compound	%Inh [1]	%Inh [2]	%Inh [3]	%Inh [4]	%Inh [5]	%Inh [6]	%Inh [7]	%Inh [8]	%Inh [9]	%Inh [10]	%Inh ([1]; 1 µM)	%Inh ([2]; 1 µM)	%Inh ([3]; 1 µM)	%Inh ([6]; 1 µM)	%Inh ([7]; 1 µM)	%Inh ([8]; 1 µM)	%Inh ([10]; 1 µM)	%Inh ([4]; 1 µM)	%Inh ([9]; 1 µM)
Cn1ccc2ncnc(Oc3ccc(NC(=O)Nc4ccncc4)c(Cl)c3)c21	13%	0%	17%	14%	0%	0%	0%	24%	0%	3%	–	–	–	–	–	–	–	–	–
Cc1nnc(-c2ccc3ncc(-c4ccc(S(C)=O)cc4)n3c2)o1 (stereo not drawn)	0%	0%	0%	0%	0%	0%	12%	36%	0%	0%	–	–	–	–	–	–	–	–	–
NS(=O)(=O)c1cccc(-c2ccc3ncc(N4CCOCC4)nc3c2)c1 [GSK1535721]	0%	21%	0%	0%	0%	0%	12%	0%	0%	8%	–	–	–	–	–	–	–	–	–
O=C(Nc1cccc(-c2nn3ncccc3c2-c2ccnc(Nc3cccc(C(F)(F)F)c3)n2)c1)c1c(F)cccc1F [GSK299495]	4%	0%	0%	17%	19%	0%	0%	11%	0%	13%	–	–	–	–	–	–	–	–	–
CCCCCc1nc2c(N)ncnc2n1CCCCC [SKF-97255]	10%	31%	7%	16%	0%	18%	0%	28%	0%	0%	–	–	–	–	–	–	–	–	–
COc1ccc(COc2cc(-n3cnc4ccccc43)sc2C(N)=O)cc1 [GSK1024304]	0%	6%	0%	19%	0%	0%	0%	0%	0%	7%	–	–	–	–	–	–	–	–	–
[2H]C([2H])(c1cccc(C(F)(F)F)c1C)n1ccn2c(=O)nc(N3CCOCC3)cc12 [GSK2336394]	0%	0%	0%	7%	0%	0%	0%	1%	27%	4%	–	–	–	–	–	–	–	–	–
CC(C)(C)n1cnc2c(N)ncnc21 [SKF-97359]	5%	0%	0%	12%	14%	0%	0%	42%	0%	0%	–	–	–	–	–	–	–	–	–
CN1c2ccc(CNc3ccc(F)cc3)cc2-c2c(cnn2C)S1(=O)=O	0%	16%	0%	0%	0%	1%	0%	28%	0%	0%	–	–	–	–	–	–	–	–	–
COc1cc(Nc2nccc(N3CCC(NC(=O)c4cccc(NC(C)=O)c4)C3)n2)cc(OC)c1OC (stereo not drawn) [GSK1379754]	0%	19%	0%	20%	0%	48%	7%	54%	24%	100%	–	–	–	–	–	–	–	–	–
COc1ccc(S(=O)(=O)NC2CCN(c3cc(C)nc(Nc4cccc(C#N)c4)n3)CC2)cc1.O=C(O)C(F)(F)F [GSK1653539]	0%	35%	0%	23%	0%	0%	3%	0%	0%	2%	–	–	–	–	–	–	–	–	–
Cn1cc(-c2ccc3c(c2)CCN3C(=O)Cc2ccccc2Cl)c2c(N)ncnc21 [GSK2608885]	33%	21%	0%	0%	0%	0%	79%	0%	5%	7%	–	–	–	–	–	–	–	–	–
Fc1ccc(-c2ncn(CCCN3CCOCC3)c2-c2ccccn2)cc1 [SB-211742]	10%	13%	0%	0%	0%	0%	7%	28%	0%	16%	–	–	–	–	–	–	–	–	–
COC(=O)Nc1nc2cc(Oc3ccc(NC(=O)Nc4cc(F)ccc4F)cc3)ccc2[nH]1.Cl [GW701424]	0%	26%	0%	8%	7%	0%	0%	0%	0%	3%	–	–	–	–	–	–	–	–	–
O=C(NCCCN1CCOCC1)c1cccc(Nc2nccc(Nc3ccc(Oc4ccccc4)cc3)n2)c1 [GW663929]	0%	40%	41%	0%	13%	11%	6%	5%	0%	24%	–	–	–	–	–	–	–	–	–
O=C(Nc1n[nH]c2cc(-c3cccc(F)c3)ccc12)C1CC1 [SB-735464]	0%	25%	11%	0%	37%	0%	0%	23%	14%	0%	–	–	–	–	–	–	–	–	–
O=C(NCCNc1ccnc(Nc2ccc(F)cc2)n1)Nc1ccccc1F [GSK1379880]	0%	0%	0%	12%	0%	0%	0%	11%	15%	0%	–	–	–	–	–	–	–	–	–

Compound	%Inh [1]	%Inh [2]	%Inh [3]	%Inh [4]	%Inh [5]	%Inh [6]	%Inh [7]	%Inh [8]	%Inh [9]	%Inh [10]	%Inh ([1]; 1 µM)	%Inh ([2]; 1 µM)	%Inh ([3]; 1 µM)	%Inh ([6]; 1 µM)	%Inh ([7]; 1 µM)	%Inh ([8]; 1 µM)	%Inh ([10]; 1 µM)	%Inh ([4]; 1 µM)	%Inh ([9]; 1 µM)
Fc1ccc(-c2ncn(CCCN3CCOCC3)c2-c2cccnc2)cc1 [SB-211743]	17%	33%	10%	14%	0%	0%	0%	15%	0%	0%	–	–	–	–	–	–	–	–	–
O=C1NC(=O)C(N2CCc3ccccc32)=C1c1cccc(Cl)c1 [SB-408010]	21%	6%	7%	43%	0%	3%	12%	14%	0%	0%	–	–	–	–	–	–	–	–	–
Cl.Oc1cccc(Nc2ccnc3cc(-c4ccncc4)ccc23)c1 [GW494601]	0%	24%	37%	0%	49%	0%	0%	1%	0%	0%	–	–	–	–	–	–	–	–	–
Cl.Cl.Cl.Fc1ccc(-c2ncn(C3CCNCC3)c2-c2ccnc(Nc3ccccc3)n2)cc1 [SB-238039]	–	–	–	0%	0%	–	–	–	0%	–	20% and 21%	37% and 6%	8% and 0%	15% and 0%	0% and 2%	23% and 29%	0% and 15%	–	–
Cl.Nc1ncnc2occ(-c3ccc(NC(=O)Nc4cc(C(F)(F)F)ccc4F)cc3)c12 [SB-707548]	57%	29%	40%	1%	0%	40%	37%	1%	5%	30%	–	–	–	–	–	–	–	–	–
CCc1nc(-c2cccc(C)c2)c(-c2ccnc(NCc3ccccc3)c2)s1	0%	0%	0%	0%	0%	7%	0%	24%	0%	0%	–	–	–	–	–	–	–	–	–
CC(C)(CN)c1nc(-c2ccc(Cl)c(O)c2)c(-c2ccncc2)[nH]1.O=C(O)C(F)(F)F [SB-477794]	–	–	–	–	0%	–	–	–	–	–	0% and 47%	40% and 49%	63% and 52%	0% and 100%	12% and 0%	26% and 0%	13% and 3%	19% and 24%	21% and 10%
COc1ccc(Nc2nccc(N3CCC(NC(=O)Nc4cccc(C(C)=O)c4)C3)n2)cc1 (stereo not drawn) [GSK1379731]	0%	0%	0%	13%	15%	0%	0%	0%	13%	3%	–	–	–	–	–	–	–	–	–
NCC(NC(=O)c1cc(-c2cn[nH]c2)c(-c2ccnc3[nH]ccc23)s1)c1ccccc1.O=C(O)C(F)(F)F.O=C(O)C(F)(F)F (stereo not drawn) [GSK1325775]	0%	65%	70%	50%	15%	72%	43%	7%	0%	57%	–	–	–	–	–	–	–	–	–
CN(C1=C(c2ccccc2)C(=O)NC1=O)c1ccccc1 [SB-334860]	0%	26%	24%	15%	0%	8%	0%	9%	0%	23%	–	–	–	–	–	–	–	–	–
NS(=O)(=O)CCc1cccc(Nc2nccc(-c3c(-c4cccc(NC(=O)c5c(F)cccc5F)c4)nn4ccccc34)n2)c1 [GSK336735]	4%	18%	0%	7%	0%	0%	22%	0%	19%	8%	–	–	–	–	–	–	–	–	–
CNc1ncnc2[nH]ncc12 [SKF-18355]	34%	46%	23%	16%	0%	0%	0%	26%	0%	0%	–	–	–	–	–	–	–	–	–
Cc1c(Cn2c(C)nn3c(=O)cc(N4CCOC(C)C4)nc23)cccc1C(F)(F)F (stereo not drawn) [GSK2344444]	0%	0%	0%	2%	0%	0%	3%	0%	22%	0%	–	–	–	–	–	–	–	–	–
O=c1cc(N2CCOCC2)nc2n(Cc3cccc(F)c3)ccn12 [GSK2297430]	0%	0%	0%	24%	0%	0%	0%	0%	0%	0%	–	–	–	–	–	–	–	–	–
Cc1ccc(NC(=O)c2ccnc(N3CCN(C)CC3)c2)cc1-c1ccc(C(=O)NCC2CC2)cc1 [GW775604]	22%	27%	0%	0%	0%	20%	0%	20%	0%	0%	–	–	–	–	–	–	–	–	–
O=c1cc(N2CCOCC2)nc2n(Cc3cccc(Cl)c3Cl)c(C3CC3)nn12 [GSK2358994]	0%	0%	0%	20%	0%	0%	7%	5%	11%	0%	–	–	–	–	–	–	–	–	–
